Results as given in PubChem BioAssay (Tox21).
Records with an inconclusive call do not appear. Entries that show only a call come without a potency. Active and inactive are the calls of the source. The call rests on the fitted dose curve; in most records, active means well fitted cell-killing curve with a large enough effect in the repeat runs; inconclusive means weak or mixed curves, or effect the other way; inactive means flat fitted curve, though single readings scatter. Residues, ends and D or L forms follow the SMILES beside them.

Experiment: qHTS assay to identify small molecule antagonists of the androgen receptor (AR) signaling pathway using the MDA cell line - cell viability counter screen (AID 743041; further: nearly all actives have a fitted effect of over 45% in size)
Details: MDA-kb2 viability, CellTiter-Fluor, 16 h, cells co-treated with R1881 androgen agonist; series mostly up to 70.3 µM
Source text: National Center for Advancing Translational Sciences [NCATS]
NIH Chemical Genomics Center [NCGC]
U.S. Environmental Protection Agency [EPA]
National Institutes of Environmental Health Sciences [NIEHS]
National Toxicology Program [NTP]
U.S. Food and Drug Administration [FDA]
Androgen receptor (AR), a nuclear hormone receptor, plays a critical role in AR-dependent prostate cancer and other androgen related diseases. Endocrine disrupting chemicals (EDCs) and their interactions with steroid hormone receptors like AR may cause disruption of normal endocrine function as well as interfere with metabolic homeostasis, reproduction, developmental and behavioral functions. To identify the compounds that inhibit AR signaling, MDA-kb2 AR-luc cell line (from ATCC, deposited by Wilson et al.) was used to screen the Tox21 10K compound library. MDA-kb2 AR-luc cell line is human breast carcinoma cell line that was stably transfected with a luciferase reporter gene under control of the MMTV promoter containing response elements for both androgen receptor (AR) and glucocorticoid receptor (GR). The cytotoxicity of the Tox21 compound library against the MDA-kb2 AR-luc cell line was tested in parallel by measuring the cell viability using CellTiter-Fluor assay (Promega, Madison, WI) in the same wells.
Tox21 Assay Protocol Summary:
MDA-kb2 AR-luc cells were dispensed at 3,000 cells/4 uL/well of culture medium into white wall/solid-bottom 1536-well plates using a Multidrop Combi (ThermoFisher Scientific, Waltham, MA) dispenser. After the assay plates were incubated at a 37C and 0% CO2 for 5 hr, 23 nL of compounds dissolved in DMSO, positive controls or DMSO only was transferred to the assay plate by a Pintool station (Kalypsys, San Diego, CA), followed by addition of 1 uL of agonist (R1881) in culture medium using a Bioraptr Flying Reagent Dispenser (FRD) workstation (Beckman Coulter, Indianapolis, IN, USA). The plates were incubated at a 37C and 0% CO2 for 16 h. After 15.5 h incubation, 1uL of CellTiter-Fluor reagent (Promega) was added using a Bioraptr FRD to each plate for measuring cytotoxicity. The fluorescence intensity was quantified on a ViewLux plate reader (PerkinElmer, Shelton, CT) following 30 min incubation at 37C and 0% CO2.
Potency means the concentration at half of the fitted maximal effect.

**Q.** For `CC(C)(COP(=O)(O)OP(=O)(O)OC[C@H]1O[C@@H](n2cnc3c(N)ncnc32)[C@H](O)[C@@H]1OP(=O)(O)O)C(O)C(=O)NCCC(=O)NCCS` (stereo not given in full), which Potency is on record?
**A.** inactive

**Q.** Which Potency does the source give for `O=c1[nH]c(=O)n([C@H]2C[C@H](O)[C@@H](CO)O2)cc1/C=C/Br` here?
**A.** inactive

**Q.** For `CCCCCCCCCC(=O)NO`, which Potency is on record?
**A.** inactive

**Q.** With `CCCCCCCCCCCCCCCCCCOCC(COP(=O)([O-])OCC[N+](C)(C)C)OC` (stereo not given) as the compound, how does the Potency read?
**A.** inactive

**Q.** Which Potency does the source give for `CN(C/C=C/c1ccccc1)Cc1cccc2ccccc12` here?
**A.** inactive

**Q.** With `Cc1onc(-c2c(F)cccc2Cl)c1C(=O)N[C@@H]1C(=O)N2[C@@H]1SC(C)(C)[C@@H]2C(=O)O` as the compound, how does the Potency read?
**A.** inactive

**Q.** Which Potency does the source give for `CSCC[C@H](NC(=O)[C@H](Cc1ccc(OS(=O)(=O)O)cc1)NC(=O)[C@@H](N)CC(=O)O)C(=O)NCC(=O)N[C@@H](Cc1c[nH]c2ccccc12)C(=O)N[C@@H](CCSC)C(=O)N[C@@H](CC(=O)O)C(=O)N[C@@H](Cc1ccccc1)C(N)=O` here?
**A.** inactive

**Q.** For `NC[C@H]1O[C@H](O[C@H]2[C@H](O)[C@@H](O[C@H]3O[C@H](CO)[C@@H](O)[C@H](N)[C@H]3O)[C@H](N)C[C@@H]2N)[C@H](N)C[C@@H]1O`, which Potency is on record?
**A.** inactive

**Q.** For `C[S+](C)CCC(N)C(=O)O` (stereo not given), which Potency is on record?
**A.** inactive

**Q.** Which Potency does the source give for `O=C(O)[C@H]1CN(C/C=C/P(=O)(O)O)CCN1` here?
**A.** inactive

**Q.** With `O=C(CCN1CCC(c2ccccc2)C1)c1ccc2c(c1)OCCO2` (stereo not given) as the compound, how does the Potency read?
**A.** 29.8 µM (active)

**Q.** With `CC(=O)[C@]1(O)Cc2c(O)c3c(c(O)c2[C@@H](O[C@H]2C[C@H](N)[C@H](O)[C@H](C)O2)C1)C(=O)c1ccccc1C3=O` as the compound, how does the Potency read?
**A.** 15 µM (active)

**Q.** Which Potency does the source give for `CC(C)COC(=O)OCN1C(=O)CN(CCN2CC(=O)N(COC(=O)OCC(C)C)C(=O)C2)CC1=O` here?
**A.** inactive

**Q.** Which Potency does the source give for `CC(C)C[C@H](NC(=O)[C@@H](COC(C)(C)C)NC(=O)[C@H](Cc1ccc(O)cc1)NC(=O)[C@H](CO)NC(=O)[C@H](Cc1c[nH]c2ccccc12)NC(=O)[C@H](Cc1cnc[nH]1)NC(=O)[C@@H]1CCC(=O)N1)C(=O)N[C@@H](CCCN=C(N)N)C(=O)N1CCC[C@H]1C(=O)NNC(N)=O` here?
**A.** inactive

**Q.** With `CC[N+](CC)(CC)CCC(O)(c1ccccc1)C1CCCCC1` (stereo not given) as the compound, how does the Potency read?
**A.** inactive

**Q.** For `O=C(CCCN1CCN2CCCC2C1)c1ccc(F)cc1` (stereo not given), which Potency is on record?
**A.** inactive

**Q.** Which Potency does the source give for `C[C@H](NCCc1ccc(O)cc1)[C@H](O)c1ccc(O)cc1` here?
**A.** inactive

**Q.** With `CC(C)[C@H](NC(=O)[C@H](CC(=O)O)NC(=O)[C@H](CCCCN)NC(=O)[C@@H](N)CCCN=C(N)N)C(=O)N[C@@H](Cc1ccc(O)cc1)C(=O)O` (H-RKDVY-OH) as the compound, how does the Potency read?
**A.** inactive

**Q.** With `CON=C1C[C@]2(C[C@@H]3C[C@@H](C/C=C(\C)C[C@@H](C)/C=C/C=C4\CO[C@@H]5[C@H](O)C(C)=C[C@@H](C(=O)O3)[C@]45O)O2)O[C@H](/C(C)=C/C(C)C)[C@H]1C` as the compound, how does the Potency read?
**A.** inactive

**Q.** Which Potency does the source give for `COC(=O)C[C@](O)(CCCC(C)(C)O)C(=O)O[C@@H]1C(OC)=CC23CCCN2CCc2cc4c(cc2[C@H]13)OCO4` (stereo not given in full) here?
**A.** 0.0531 µM (active)

**Q.** Which Potency does the source give for `CC(C)c1ccc2sc3ccccc3c(=O)c2c1` here?
**A.** inactive

**Q.** Which Potency does the source give for `O=C(O)COc1ccc(C(=O)c2cccs2)c(Cl)c1Cl` here?
**A.** inactive

**Q.** Which Potency does the source give for `O=P(O)(O)OP(=O)(O)OP(=O)(O)O` here?
**A.** inactive

**Q.** Which Potency does the source give for `O=C(O)/C=C/C(O)c1ccc(Cl)cc1` (stereo not given) here?
**A.** inactive

**Q.** With `NC(=O)c1cc[n+](CC2=C(C(=O)O)N3C(=O)[C@@H](NC(=O)C(c4ccccc4)S(=O)(=O)[O-])[C@H]3SC2)cc1` (stereo not given in full) as the compound, how does the Potency read?
**A.** inactive

**Q.** Which Potency does the source give for `CC(=O)OCC(=O)[C@@]1(O)CC[C@H]2[C@@H]3C[C@H](C)C4=CC(=O)C=C[C@]4(C)[C@H]3[C@@H](O)C[C@@]21C` here?
**A.** inactive

**Q.** For `CC(C)=CCC/C(C)=C/CC/C(C)=C/CC/C(C)=C/CC1=C(C)C(=O)c2ccccc2C1=O`, which Potency is on record?
**A.** inactive

**Q.** With `O=C1OC(O)C(C(Cl)Cl)=C1Cl` (stereo not given) as the compound, how does the Potency read?
**A.** inactive

**Q.** For `c1ccc2cc3c4ccccc4c4ccccc4c3cc2c1`, which Potency is on record?
**A.** inactive

**Q.** With `CC1=C(/C=C/C(C)=C/C=C/C(C)=C/C=C/C=C(C)/C=C/C=C(C)/C=C/C2=C(C)CCCC2(C)C)C(C)(C)CCC1` as the compound, how does the Potency read?
**A.** inactive

**Q.** With `CO[C@H]1C[C@@H]2CC[C@@H](C)[C@@](O)(O2)C(=O)C(=O)N2CCCC[C@H]2C(=O)O[C@H]([C@H](C)C[C@@H]2CC[C@@H](O)[C@H](OC)C2)CC(=O)[C@H](C)C=C(C)[C@@H](O)[C@@H](OC)C(=O)[C@H](C)C[C@H](C)/C=C/C=CC=C1C` as the compound, how does the Potency read?
**A.** 29.8 µM (active)

**Q.** With `FC(F)(F)C(F)(F)C(F)(F)C(F)(F)C(F)(F)F` as the compound, how does the Potency read?
**A.** inactive

**Q.** With `C(=C\c1ccncc1)/c1ccccc1` as the compound, how does the Potency read?
**A.** inactive

**Q.** With `CCCCCCCCCCCC[n+]1ccc2ccccc2c1` as the compound, how does the Potency read?
**A.** 5.96 µM (active)

**Q.** With `C=CC[N+]1([C@H]2C[C@H]3[C@@H]4CC[C@H]5C[C@H](O)[C@@H](N6CCOCC6)C[C@]5(C)[C@H]4CC[C@]3(C)[C@H]2OC(C)=O)CCCC1` as the compound, how does the Potency read?
**A.** inactive

**Q.** Which Potency does the source give for `CCN(CC)CCNC(=O)c1ccc(NS(C)(=O)=O)cc1` here?
**A.** inactive

**Q.** With `COC(=O)[C@H]1[C@H]2C[C@H]3c4[nH]c5ccccc5c4CCN3C[C@H]2CC[C@@H]1O` as the compound, how does the Potency read?
**A.** inactive

**Q.** Which Potency does the source give for `CCCCCCCCCCCCCC(=O)OCC(COP(=O)([O-])OCC[N+](C)(C)C)OC(=O)CCCCCCCCCCCCC` (stereo not given) here?
**A.** inactive

**Q.** With `SC1CCCCC1` as the compound, how does the Potency read?
**A.** inactive

**Q.** Which Potency does the source give for `C/C=C/C1=C(C(=O)O)N2C(=O)[C@@H](NC(=O)[C@H](N)c3ccc(O)cc3)[C@H]2SC1` here?
**A.** inactive
